Compounds with a hit are over-represented: about 11% of the library has one in this group of screens.
G9a block – blocks human histone lysine methyltransferase G9a; Q96KQ7; G9a H3K9 monomethylation, AlphaScreen, 2 h; Potency, µM (highest dose often 102 µM), without a hit: top-dose activity, negative = inhibition, actives largely listed as inhibitors; hit rate 8.8% among 350,000; AID 504332; further: on the % scale 0 is the no-effect control and ±100 the full control effect; nearly all actives have a fitted effect of over 75% in size
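AlphaScreen read-out: biotin-H3K9 peptide (500 nM) methylation by 20 nM enzyme with 20 uM SAM, 2 h at room temperature after 15 min compound preincubation; anti-monomethyl H3K9 antibody plus donor/acceptor beads, 10 min dark.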
JMJD2A Tudor inh – JMJD2A Tudor domain (human) inhibition; AlphaScreen JMJD2A-Tudor / H3K4me3 peptide binding; Potency, µM (titrated, usually from 114 µM), without a hit: at the top dose activity change, negative = inhibition, usual class: inhibitors; O75164; hit rate 4.4% among 390,000; further: on the % scale 0 is the no-effect control and ±100 the full control effect; nearly all actives have a fitted effect of over 50% in size
BAZ2B inh – BAZ2B (human) inhibition | AlphaScreen BAZ2B-H3K14Ac peptide displacement | Potency, µM (top dose mostly 114 µM), for the others: top-dose activity change, negative = inhibition, most hits filed as inhibitors | hit rate 4.4% among 360,000 | Q9UIF8 | AID 504333; further: on the % scale 0 is the no-effect control and ±100 the full control effect; nearly all actives have a fitted effect of over 60% in size
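Protein-peptide AlphaScreen: BAZ2B 50 nM, b-H3K14Ac 50 nM, 1x PBS pH 7.4 + 0.01% Tween-20. Preincubation 30 min RT; cpd 30 min RT (top 110 uM); beads 20 min RT, light-protected.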
VDR inh – vitamin D3 receptor (human) inhibition | P11473 | VDR-SRC2-3 peptide fluorescence polarization, 2 h | Potency, µM, without a hit: max response, negative = inhibition, actives largely listed as inhibitors | hit rate 0.93% among 400,000 | AID 504847; further: on the % scale 0 is the no-effect control and ±100 the full control effect
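Signal is fluorescence polarization, reporting how far test compounds block the interaction of VDR with the SRC2-3 coregulator peptide after a 2 h room-temperature incubation.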
PLK1 PBD block – blocks phosphopeptide binding to human PLK1 polo-box domain; AID 720504; Plk1 PBD binding of FITC phosphopeptide, fluorescence polarization; Potency, µM, for the others: max response, negative = inhibition, actives largely listed as inhibitors; P53350; hit rate 2.8% among 360,000; further: series mostly up to about 57 µM; on the % scale 0 is the no-effect control and ±100 the full control effect; nearly all actives have a fitted effect of over 65% in size
Target sequence (P53350 whole entry, looked up, the tested form may be a part): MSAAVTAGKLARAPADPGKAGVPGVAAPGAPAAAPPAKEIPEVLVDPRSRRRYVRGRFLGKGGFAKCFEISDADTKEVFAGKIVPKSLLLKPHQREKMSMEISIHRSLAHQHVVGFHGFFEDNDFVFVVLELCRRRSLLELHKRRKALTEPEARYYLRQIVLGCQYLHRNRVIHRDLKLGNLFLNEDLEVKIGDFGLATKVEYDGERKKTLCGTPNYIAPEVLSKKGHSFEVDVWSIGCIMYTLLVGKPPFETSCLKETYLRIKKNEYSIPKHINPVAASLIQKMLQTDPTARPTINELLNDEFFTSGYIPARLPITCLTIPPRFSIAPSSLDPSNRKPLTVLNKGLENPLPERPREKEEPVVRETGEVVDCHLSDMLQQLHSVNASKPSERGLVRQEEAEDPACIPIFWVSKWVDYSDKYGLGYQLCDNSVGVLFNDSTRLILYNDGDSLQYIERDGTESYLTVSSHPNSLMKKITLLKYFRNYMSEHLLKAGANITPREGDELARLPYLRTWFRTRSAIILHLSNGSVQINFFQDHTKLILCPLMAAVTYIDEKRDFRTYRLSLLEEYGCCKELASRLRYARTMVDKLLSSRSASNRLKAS
HP1b chromo inh – inhibitors of HP1-beta chromodomain binding to methylated histone tails; AlphaScreen HP1-beta / biotin-H3K9me3 peptide binding; P83916; Potency, µM (highest dose often 114 µM), for the others: at the highest dose activity change, negative = inhibition, usual class: inhibitors; AID 540317; hit rate 0.56% among 390,000; further: nearly all actives have a fitted effect of over 70% in size
Target sequence (P83916 whole entry, looked up): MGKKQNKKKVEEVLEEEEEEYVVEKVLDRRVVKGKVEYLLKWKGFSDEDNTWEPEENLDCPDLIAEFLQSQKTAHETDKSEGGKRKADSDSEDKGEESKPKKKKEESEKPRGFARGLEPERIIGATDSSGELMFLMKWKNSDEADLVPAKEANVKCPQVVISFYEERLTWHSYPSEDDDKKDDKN
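AlphaScreen: HP1-beta (50 nM) preformed 30 min with biotin-H3(1-18)K9me3 peptide (50 nM) in PBS pH 7.4, 0.01% Tween-20. Compound added for 30 min at RT, then streptavidin donor/nickel chelate acceptor beads (10 ug/mL) for 30 min.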
Starred values were filed as active, the others as inactive; ? = inconclusive; nt = no result given; ! = not confirmed by another sample; [ ] = dose if it differs, or a comment. The call rests on the fitted dose curve; in most records, active means well fitted curve in the direction sought with a large enough effect; inconclusive means small, poorly fitted or top-dose-only effect, or another doubt; inactive means no such curve, though single readings can be large; an effect the other way counts as inactive or inconclusive. Potency means the concentration at half of the fitted maximal effect.

SMILES	G9a block	JMJD2A Tudor inh	BAZ2B inh	VDR inh	PLK1 PBD block	HP1b chromo inh
CCCCC[C@H](O)/C=C/[C@H]1[C@H](O)CC(=O)[C@@H]1C/C=C\CCCC(=O)O	-0.2%[12.7 µM]	nt	nt	?	nt	nt
Cc1cccc(N2CCN(C(=O)CC(NC(=O)c3ccccc3)c3ccccc3)CC2C)c1 (stereo not drawn)	7.5%[59 µM]	?	?	-16.7%	-1.9%	-3.8%
CCc1ccc2[nH]c3nc(SCCN4CCOCC4)nnc3c2c1	nt	1.0%	5.3%	?	23.8µM*	21.7%
CCN1C(=O)[C@H]2[C@@H](c3ccc(OC)cc3)N3C(=O)CN(CC4CC4)C(=O)[C@@]3(C)[C@H]2C1=O	?	-16.9%	-22.5%	-12.4%	-10.7%	18.9%
COc1ccc(C(=O)/C=C/c2cn(CC(O)CN3CCc4ccccc43)c3ccccc23)cc1OC (stereo not drawn)	?	20µM*	10µM*	4.3%	nt	-32.1%
CC1Sc2ccc(C(=O)Nc3ccc(S(=O)(=O)N(C)C)cc3)cc2NC1=O (stereo not drawn)	31.6µM*	-18.7%	-3.1%	5.4%	3.9%	20.7%
CCSc1nnc(Cc2cc(=O)[nH]c(=O)[nH]2)n1-c1cccc(C)c1	?	-19.9%	-1.6%	-24.6%	-3.2%	52.0%
COc1ccc(N=C2SC(CC(=O)Nc3ccc(OC)cc3OC)C(=O)N2C)cc1 (stereo not drawn)	-28.0%[12.7 µM]	-14.9%	2.4%	2.5%	-2.0%	18.1%
NS(=O)(=O)c1ccc(NNC(=O)c2sccc2Cl)cc1	7.08µM*	2.8%	33.0%	-9.9%	-23.5%	44.9%
CC(C)CN(CC(C)C)C(=O)CC(=O)NC(=O)c1ccc(Cl)cc1	-5.0%[59 µM]	16.1%	89.1µM*	3.1%	-0.3%	20.6%
Cc1ccc(NS(=O)(=O)c2ccc3c(c2)NC(=O)CCS3)c(Br)c1	-4.5%	-7.6%	-17.9%	3.4%	-13.6%	64.9%
COc1cc2nc(N(CCN(C)C)C(=O)c3ccc(S(=O)(=O)N(C)CC4CCCO4)cc3)sc2cc1OC (stereo not drawn)	31.6µM*	-19.1%	?	-15.5%	-12.8%	28.3%
Cc1cccc(NC(=O)CSc2nc3sc(C)cc3c(=O)n2C)c1	nt	?	nt	-29.3%	26.7µM*	-28.5%[57 µM]
COc1ccc(CNc2cccc3[nH]c(C(F)(F)F)nc23)cc1	-12.6%[2.33 µM]	?	?	12.5%	-12.3%	17.7%
CNc1c(NS(=O)(=O)c2ccc(OC)c(Cl)c2)c(=O)oc2ccccc12	4.3%[59 µM]	-1.5%	-11.4%	1.2%	-2.6%	55.2%
O=C(CN1CCOCC1)N1CCc2ccccc2C(c2ccccc2)C1 (stereo not drawn)	?	-2.2%	-6.8%	-4.1%	1.1%	41.0%
COc1ccc(NC(=O)c2c(-c3ccc(C)cc3)nnc3ccccc23)cc1Cl	7.5%[59 µM]	-20.1%	-3.8%	8.5%	nt	-0.3%
O=C(c1ccccc1)c1ccc(NCCCn2ccnc2)c([N+](=O)[O-])c1	-7.9%[2.33 µM]	39.8µM*	39.8µM*	-11.4%	-2.1%	?
c1ccc(-[n+]2nc(Nc3cccc4ccccc34)sc2-c2c3ccccc3cc3ccccc23)cc1	25.8%[2.33 µM]	2.51µM*	3.55µM*	1.0%	-6.6%	?
CCOc1ccccc1NC(=O)c1c(NC(=O)c2cccc(C)c2)sc2c1CCCC2	0.9%[59 µM]	2.0%	2.5%	-24.0%	nt	41.4%
O=C(Cc1c[nH]c2ccccc12)NCc1ccc(Cl)cc1	-8.4%[59 µM]	-14.5%	-25.0%	-19.6%	-3.4%	22.8%
Cc1c(P(=S)(c2ccccc2)c2ccccc2)c2ccccc2n1C/C=C/c1ccccc1	nt	-2.0%	nt	nt	nt	nt
Cc1cc(C)n2c(Nc3ccc4c(c3)OCCO4)c(-c3ccco3)nc2n1	50.1µM*	nt	?	nt	nt	nt
CCCN(C(=O)CSc1cc(-c2ccccc2)c2ccc(OC)cc2n1)C1CCS(=O)(=O)C1 (stereo not drawn)	-1.5%	-21.3%	2.7%	3.5%	5.2%	2.8%
COC(=O)c1ccc(-n2cc(-c3ccc(OC)cc3)[nH]c2=S)cc1	1.12µM*	-16.0%	-9.9%	-16.9%	6.7µM*	12.9%
SMILES	G9a block	JMJD2A Tudor inh	BAZ2B inh	VDR inh	PLK1 PBD block	HP1b chromo inh
Cc1ccc(NC(=O)CSc2ncnc3c2sc2ccccc23)cc1C	7.3%[59 µM]	-10.4%	-0.9%	-2.2%	nt	19.8%
COc1cc(N/N=C(\C)c2ccc(N)cc2)nc(-c2ccccc2)n1	44.7µM*	-34.0%	31.6µM*	-18.9%	1.7%	2.9%
O=C(Cc1c[nH]c2ccccc12)NCc1ccco1	?	-17.9%	50.1µM*	-4.6%	-10.9%	8.2%
COc1ccc(NC(=O)COC(=O)CNC(=O)c2cc(OC)c(OC)c(OC)c2)cc1	26.7%[59 µM]	-5.4%	1.2%	1.4%	-11.1%	-16.4%
Cc1ccc(NC(=O)c2cc(C)nc3ccccc23)cc1	-4.7%	-7.0%	-16.5%	6.4%	-0.8%	13.7%
O=C(NCc1ccco1)c1cccc2c1C(=O)c1ccc(N3CCC(Cc4ccccc4)CC3)cc1S2(=O)=O	nt	-20.1%	nt	-8.2%	?	29.8%
COC(=O)[C@@]1(Cc2ccc(OC)cc2)[C@H]2c3cc(C(=O)N4CCCC4)n(CCN4CCNC4=O)c3C[C@H]2CN1C(=O)c1ccccc1	79.4µM*	nt	-11.4%	nt	nt	nt
Cc1cccc(-n2c(-c3ccco3)n[nH]c2=S)c1	2µM*	5.62µM*	-4.6%	-9.8%	-12.1%	-34.9%
O=C(O)CN1C(=O)/C(=C/c2ccsc2)SC1=S	31.6µM*	-11.7%	79.4µM*	-6.7%	-3.6%	22.9%
Cc1ccc2cc(CN(Cc3cccs3)C(=O)c3ccco3)c3nnnn3c2c1C	16.4%[59 µM]	nt	13.7%	nt	nt	nt
N#CCCN1CCN(C(=S)c2ccc(-c3ccc(Cl)cc3)o2)CC1	?	44.7µM*	39.8µM*	1.3%	?	?
COc1ccc(N2CCN(C(=O)COC(=O)CNC(=O)c3ccc(Cl)cc3Cl)CC2)cc1	44.7µM*	-12.8%	-30.3%	-26.8%	-7.5%	-10.1%
CC(=O)Nc1ccccc1C	-6.6%[0.501 µM]	-20.7%	0.1%	-2.7%	-2.6%	39.2%
CN1OC[C@@H]2CN(S(=O)(=O)c3ccccc3)[C@H](c3ccc(-n4ccnc4)cc3)C[C@@H]21	nt	nt	nt	nt	-10.3%	nt
CC1(c2nnc(-c3cccc(Cl)c3)o2)CC(c2ccccc2Br)=NO1 (stereo not drawn)	nt	31.5%	3.1%	-11.3%	3.8%	63.9%
O=C(N[C@H]1C/C=C\C[C@@H](CC(=O)N(CCO)Cc2ccccc2)C(=O)NC[C@H](c2ccccc2)OC1=O)OCC1c2ccccc2-c2ccccc21	nt	-25.9%	nt	9.4%	-8.1%	22.9%
CCCC1=[N+](CC)CCn2c(C)ccc21	14.1µM*	?	8.2%	-24.5%	-2.2%	6.2%
C/C=C(\C)C(=O)Nc1cccc(C2=NOC3(C2)C[C@@H](C(N)=O)N(C(=O)/C(C)=C/C)C3)c1 (stereo partly drawn)	-40.6%[59 µM]	-9.0%	-13.1%	3.0%	4.3%	47.2%
CCOc1ccccc1CN1CCNC(=O)C1CC(=O)NC1CCCCCC1 (stereo not drawn)	?	?	-8.5%	?	21.2µM*	18.5%
CCCCN(CC)CCNC(=O)Cn1c(=O)c2cccn2c2cccnc21	-8.1%[59 µM]	-24.2%	-7.1%	-4.0%	nt	?
Cc1ccc(S(=O)(=O)N(C#N)c2nc(C)cc(C)n2)cc1	44.7µM*	-13.6%	?	-2.8%	1.4%	56.0%
CCOC(=O)c1ccc(NC(=O)Cc2noc3ccc(C)cc23)cc1	12.6µM*	-5.6%	-0.9%	-0.3%	nt	50.9%
